Compound activity as filed in PubChem BioAssay.
ELG1 repair inh: inhibitors of ELG1-dependent DNA repair in HEK293T cells | HEK293T ELG1-luciferase reporter, luminescence, 16 h; DNA damage induced by 5-fluorouridine | Potency, µM (doses to about 46.1 µM), without a hit: top-dose activity change, negative = inhibition, most hits filed as inhibitors | hit rate 2.3% among 330,000 | AID 504467; note: nearly all actives have a fitted effect of over 55% in size
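Cells (2,000 per well) received 5-fluorouridine plus test compound or DMSO and were incubated 16 hr at 37 °C, 5% CO2. Luciferase activity was read by luminescence 30 min after ONE-Glo addition; signal suppression marked inhibition of damage-induced ELG1 function.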
TDP1 cell CPT: growth inhibition of DT40 Tdp1-/-;hTDP1 cells with camptothecin (screen for TDP1 inhibitors); hit rate 12% among 420,000; chicken DT40 Tdp1-/-;hTDP1 cells + 20 nM CPT, ATP luminescence, 48 h; AID 686979; Potency, µM (highest dose often 46.2 µM), inactives show at the top dose activity change, negative = growth inhibition, hits mostly inhibitors; note: nearly all actives have a fitted effect of over 55% in size
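Chicken DT40 Tdp1-/- cells stably complemented with human TDP1 were seeded at 400 cells/well in medium containing 20 nM camptothecin, exposed to pin-transferred compounds, and grown at 37 °C for at least 48 hr. Viability was read as ATP luminescence.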
Gal4-VP16 FLuc: counter-screen for ROR gamma inhibitors: Gal4-VP16 reporter. Drosophila S2 Gal4-VP16 UAS-luciferase, luminescence, 20 h. Potency, µM (top dose mostly 53.6 µM), for the others: at the top dose activity, negative = inhibition, most hits filed as inhibitors. hit rate 3.5% among 310,000;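 note: Gal4-VP16 expression switched on by copper sulfate through the metallothionein promoter; nearly all actives have a fitted effect of over 50% in size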
ALOX12 inh: ALOX12 (human) lipoxygenase inhibition. P18054. purified 12hLO, xylenol orange hydroperoxide absorbance. Potency, µM (top dose mostly 108 µM), for the others: at the top dose activity change, negative = inhibition, usual class: inhibitors. hit rate 1.1% among 580,000
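Purified human 12hLO at 150 nM in 25 mM Hepes, 0.01% Triton X-100, pH 7.0, preincubated 15 min at room temperature with compound. Reaction started with 40 uM arachidonic acid, 30 min at room temperature. Hydroperoxide measured by Fe-xylenol orange, 573/405 nm absorbance ratio.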
DT40 TDP1 no CPT: qHTS for Inhibitors of human tyrosyl-DNA phosphodiesterase 1 (TDP1): qHTS in cells in absence of CPT; Potency, µM (series often up to 46.2 µM), for inactives: top-dose activity change, negative = growth inhibition, usual class: inhibitors; hit rate 15% among 420,000; DT40 Tdp1-/- hTDP1 cells, no CPT, ATP luminescence, 48 h; note: nearly all actives have a fitted effect of over 55% in size
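Growth of hTDP1-complemented DT40 Tdp1-knockout cells is measured by ATP luminescence after at least 48 hr compound exposure at 37 °C, with DMSO substituting for the 20 nM CPT used in the parallel screen.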
RORgamma inh: inhibitors of mouse ROR gamma transcriptional activity; P51450; Drosophila S2 Gal4-RORgamma UAS-luciferase reporter, 20 h; Potency, µM (titrated, usually from 53.6 µM), inactives show at the highest dose activity change, negative = inhibition, usual class: inhibitors; hit rate 5.4% among 310,000; note: nearly all actives have a fitted effect of over 60% in size
Target sequence (P51450 whole entry, looked up, the tested form may be a part): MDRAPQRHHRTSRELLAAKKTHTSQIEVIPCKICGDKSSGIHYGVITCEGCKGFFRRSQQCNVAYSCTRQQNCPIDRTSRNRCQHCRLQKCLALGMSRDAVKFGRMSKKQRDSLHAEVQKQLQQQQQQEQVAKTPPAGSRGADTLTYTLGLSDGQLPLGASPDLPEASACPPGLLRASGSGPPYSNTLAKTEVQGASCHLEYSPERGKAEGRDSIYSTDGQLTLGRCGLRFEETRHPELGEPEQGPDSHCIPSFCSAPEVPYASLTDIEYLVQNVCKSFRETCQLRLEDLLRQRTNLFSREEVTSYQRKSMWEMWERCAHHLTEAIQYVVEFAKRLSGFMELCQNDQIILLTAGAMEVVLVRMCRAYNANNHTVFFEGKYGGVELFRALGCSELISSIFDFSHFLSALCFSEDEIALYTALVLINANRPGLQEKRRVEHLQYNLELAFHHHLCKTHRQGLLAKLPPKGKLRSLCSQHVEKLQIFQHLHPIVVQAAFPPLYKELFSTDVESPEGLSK
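In this cell-based reporter format, copper sulfate (700 uM final) drives Gal4–ROR gamma fusion expression from a metallothionein promoter in Drosophila Schneider cells; compounds preincubated 1 hr, reporter read after 20 hr at ambient temperature.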
The depositor's hits bear a star; ? = inconclusive; / = no result shown; ! = repeats disagree; [ ] = another dose, or the depositor's remark. Most compounds without a hit are left out; they make up all but 15% or so of the library. Calls come from the whole dose curve; as a rule, active = well fitted curve in the direction sought with a large enough effect; inconclusive = small, poorly fitted or top-dose-only effect, or another doubt; inactive = no such curve, though single readings can be large; an effect the other way counts as inactive or inconclusive. % is set by controls: 0 for no effect and ±100 for the full control effect; potency is the fitted concentration of half-maximal effect.

SMILES	ELG1 repair inh	TDP1 cell CPT	Gal4-VP16 FLuc	ALOX12 inh	DT40 TDP1 no CPT	RORgamma inh
Cc1onc(-c2c(F)cccc2Cl)c1C(=O)N1CCc2ccccc21	-11.8%	?	1.4%	2.2%	?	-0.8%
Clc1ccc(/C=C\c2nccc3c2[nH]c2ccccc23)cc1	0.0%	?	?	0.0%	?	1.58µM*
COC(=O)C1=C(C)NC(=O)NC1c1ccc(N(C)C)cc1 (stereo not given)	/	/	/	83.2%	/	/
Cc1nn(Cc2ccc(F)cc2)c(C)c1NC(=O)c1cnn2c1NC(c1cccs1)CC2C(F)(F)F (stereo not given)	?	?	-3.7%	-11.1%	-17.2%	-1.0%
Oc1csc(Cc2nc(-c3ccc4ccccc4c3)cs2)n1	?	?	-36.2%	26.5%	14.6µM*	11.2µM*
Cc1ccc(Cl)cc1-n1ncc2c(NC3CCCCCC3)ncnc21	/	20.6µM*	/	?	20.6µM*	/
CCCOc1cccc(C(=O)Nc2cc(-c3nc4ncccc4o3)ccc2OC)c1	/	/	/	21.8%	/	/
CC(C)C[C@H]1CN([C@@H](Cc2ccccc2)CN2CCCC2CN2C(=S)NC[C@@H]2Cc2ccccc2)C(=S)N1CC1CCCCC1 (stereo not given in full)	/	6.51µM*	/	?	7.31µM*	/
CSc1ccccc1C(=O)NCCC1=CCCCC1	/	/	/	-6.5%	/	/
COc1ccc(OCC(O)Cn2c(=N)n(CCN3CCCCC3)c3ccccc32)cc1 (stereo not given)	?	13µM*	-2.2%	?	18.4µM*	3.5%
CC(C)c1cc(C(=O)NC2CC2)c2cnn(C(C)C)c2n1	/	/	/	-6.8%	/	/
Nc1ncn(C(=S)Nc2ccccc2)n1	/	1.16µM*	/	?	1.3µM*	/
COc1ccc(S(=O)(=O)N(CC(=O)NC(C(C)C)C(C)C)c2ccc(F)cc2)cc1OC	/	/	/	-1.1%	/	/
Cc1ccc2oc(=O)c3cnn(CC(=O)N4CCN(c5cc(Cl)ccc5C)CC4)c3c2c1	/	?	/	-2.3%	16.4µM*	/
O=C(Nc1ccc(-n2cccn2)c(F)c1)C1CCCN(C(=O)c2cccs2)C1 (stereo not given)	/	/	/	-1.0%	/	/
O=C1OC(Nc2nc(-c3ccc(F)cc3)cs2)c2ccccc21 (stereo not given)	-29.2%	14.6µM*	-8.6%	-0.2%	23.1µM*	-13.6%
Cc1ccc(CNC(=O)CN2C(=O)CSc3c2c(C)nn3-c2ccccc2)cc1	/	-3.7%	/	-21.7%	-0.2%	/
CCCNC(=O)C1(C)CCCN(C(=O)c2cc(C)n(C(C)(C)C)n2)C1 (stereo not given)	/	?	/	-12.1%	?	/
O=C(O)c1cc(N2N=C(C(F)(F)F)/C(=C/C=C/c3ccco3)C2=O)ccc1Cl	-2.0%	?	?	5.62µM*	18.4µM*	7.2%
CCOC(=O)C1=C(C)N=C2SC=C(CC(=O)N3CCC(C)CC3)N2C1c1ccccc1F (stereo not given)	/	/	/	70.1%	/	/
Cc1sc2ncnc(Sc3nnnn3-c3ccc(Cl)cc3)c2c1C	?	?	7.08µM*	5.3%	?	3.98µM*
CCOc1ccc(C(=O)NCC(=O)NCC(c2ccc(OC)cc2)N2CCCC2)cc1 (stereo not given)	-19.5%	-3.7%	/	4.4%	5.5%	/
COc1ccc(Cn2c(SCC(=O)Nc3ccc(OC)cc3)nc3ccccc32)cc1	/	25.9µM*	/	-15.1%	?	/
COc1ccccc1Nc1c2c(nc3ccc(N)cc13)CCCC2	-8.2%	16.4µM*	-12.3%	-13.1%	20.6µM*	-11.8%
Cc1ccc(C)c(CSC2=NCCN2C(=O)Cc2ccc([N+](=O)[O-])cc2)c1	?	?	-4.3%	-7.5%	18.4µM*	?
SMILES	ELG1 repair inh	TDP1 cell CPT	Gal4-VP16 FLuc	ALOX12 inh	DT40 TDP1 no CPT	RORgamma inh
COc1ccccc1N(C)S(=O)(=O)c1ccc(Cl)c(C(=O)N2CCC2)c1	11.1%	16.4µM*	/	-6.1%	?	/
CC(NC(=O)c1cc(-c2ccncc2)cn1C)c1ccc(F)cc1 (stereo not given)	/	/	/	29.6%	/	/
COc1ccc2oc(C(=O)OC/C(O)=C(\C#N)c3nc4ccccc4[nH]3)c(C)c2c1	11.0%	-20.9%	-1.3%	25.2%	-6.9%	?
Cc1ccc(OCc2ccc(C(=O)Nc3nc4ccccc4n3C)o2)c([N+](=O)[O-])c1	0.3%	-10.9%	3.16µM*	4.9%	?	5.62µM*
CCCCC(=O)N(Cc1ccc2c(c1)OCO2)Cc1nc2ccccc2c(=O)[nH]1	1.7%	?	-21.9%	?	?	11.2µM*
CCOC(=O)C1=CCN(S(=O)(=O)c2cccc(Cl)c2)C1c1cccc(F)c1 (stereo not given)	/	20.6µM*	/	-1.4%	20.6µM*	/
Cc1ccc2c(c1)Oc1cc(Cl)c(S(=O)(=O)N(C)Cc3ccccc3)cc1C(=O)N2	/	/	/	-12.9%	/	/
COc1cc(CNC(=O)Nc2nc(C(N)CCc3ccccc3)cs2)cc(OC)c1OC (stereo not given)	/	?	/	-0.2%	?	/
O=C(CSc1nccn1-c1ncc(C(F)(F)F)cc1Cl)c1ccc(Br)cc1	?	-25.5%	?	/	?	11.2µM*
CCOc1cccc(-c2nnc3sc(C4CCCCC4)nn23)c1	20.6µM*	?	?	-4.2%	?	20µM*
COc1ccc2nc3c(cc2c1)Cc1ccccc1-3	/	/	2.51µM*	/	/	2.51µM*
CCOC(=O)C1CCN(Cc2ccc(O)c(OC)c2)CC1	?	?	-3.6%	0.0%	-26.1%	5.5%
CN(Cc1ccco1)C(=O)Cc1cccn1-c1ccc(F)cc1	/	/	/	-18.2%	/	/
